Source: paper PMC4336329 (PLoS ONE, 2015)
Out of some 310,000 compounds screened, about 14,000 (4.5%) showed an effect of 50% or more. The effect is printed as a negative number. The entries come from a sample that favours strong results as a whole.

biological target: human ether-à-go-go-related gene (hERG) potassium channel (human, UniProt Q12809); assay: primary screen, population patch clamp on CHO cells stably expressing hERG; higher = less effect of the substance
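Also: peak tail current of the secondary pulse compared with the same well before compound.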

Sequence of human ether-à-go-go-related gene (hERG) potassium channel (Q12809 whole entry, looked up): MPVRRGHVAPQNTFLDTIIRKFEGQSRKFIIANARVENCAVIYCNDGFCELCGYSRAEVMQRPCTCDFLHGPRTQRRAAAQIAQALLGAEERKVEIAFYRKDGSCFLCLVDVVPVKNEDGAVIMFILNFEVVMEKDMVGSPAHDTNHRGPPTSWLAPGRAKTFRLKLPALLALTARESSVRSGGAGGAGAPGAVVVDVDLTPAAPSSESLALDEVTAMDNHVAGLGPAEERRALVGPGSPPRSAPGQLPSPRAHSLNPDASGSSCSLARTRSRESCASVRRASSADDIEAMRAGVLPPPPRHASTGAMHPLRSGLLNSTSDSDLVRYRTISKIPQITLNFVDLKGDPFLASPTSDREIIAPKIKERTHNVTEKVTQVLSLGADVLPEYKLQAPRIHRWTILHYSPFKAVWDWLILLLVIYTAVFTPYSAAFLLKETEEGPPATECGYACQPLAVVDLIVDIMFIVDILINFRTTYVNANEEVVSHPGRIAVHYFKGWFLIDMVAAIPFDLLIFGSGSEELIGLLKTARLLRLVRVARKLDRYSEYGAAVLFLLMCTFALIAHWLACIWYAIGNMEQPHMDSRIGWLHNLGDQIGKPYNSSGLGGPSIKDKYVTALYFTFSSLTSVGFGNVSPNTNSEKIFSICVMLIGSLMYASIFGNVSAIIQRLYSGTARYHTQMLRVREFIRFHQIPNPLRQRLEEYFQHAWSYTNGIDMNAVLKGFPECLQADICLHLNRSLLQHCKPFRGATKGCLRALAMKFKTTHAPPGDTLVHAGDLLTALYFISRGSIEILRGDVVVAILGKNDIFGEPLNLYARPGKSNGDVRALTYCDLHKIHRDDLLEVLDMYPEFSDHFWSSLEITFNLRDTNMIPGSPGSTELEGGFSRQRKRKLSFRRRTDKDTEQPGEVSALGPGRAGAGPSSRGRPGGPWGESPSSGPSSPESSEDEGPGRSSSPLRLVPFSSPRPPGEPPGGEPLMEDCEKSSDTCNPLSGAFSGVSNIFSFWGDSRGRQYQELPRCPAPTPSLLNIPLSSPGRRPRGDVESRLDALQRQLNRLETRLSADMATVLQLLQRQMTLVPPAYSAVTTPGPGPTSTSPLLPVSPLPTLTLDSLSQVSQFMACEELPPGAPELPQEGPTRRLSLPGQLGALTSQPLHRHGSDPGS

| SMILES | hERG current change (%, negative = inhibition) at 10uM |
| --- | --- |
| O=C(c1cccc([N+](=O)[O-])c1)N1CCN(C(=O)c2ccco2)CC1 | -10.8% |
| CCOC(=O)c1sc(NC(=O)C2C3C=CC(C3)C2C(=O)O)nc1C (stereo not shown) | 16.2% |
| CC(=O)Nc1ccc(C2C(=O)c3ccccc3C2=O)cc1 | 21.4% |
| CC1CCN(CCOCCOc2ccccc2Br)CC1 | -30.1% |
| Cn1c(/C=C/c2ccccc2[N+](=O)[O-])nc2ccccc2c1=O | 5% |
| Cc1cccc(OCC(=O)N(Cc2nnc(-c3ccccc3Cl)o2)C2CC2)c1 | -54.2% |
| CCC(=O)Nc1ccc(S(=O)(=O)Nc2ccc(Cl)nn2)cc1.Cl | 11.7% |
| Cc1cc(C)n(C(=O)CSc2nc3ccccc3o2)n1 | 19.3% |
| COc1ccc(-n2nc(C(=O)NCC(=O)NC(C)C)c3ccccc3c2=O)c(OC)c1 | 11.3% |
| CC(C)C(C(=O)Nc1sc2c(c1C#N)CCCCC2)N1C(=O)c2ccccc2C1=O (stereo not shown) | 4.7% |
| O=C(Nc1ccc(C(=O)N2CCCCC2)cc1)c1ccc(Br)cc1 | 3.55% |
| OCC[n+]1c2ccccc2nc2ccc(N3CCOCC3)cc21.[O-][Cl+3]([O-])([O-])[O-] | 3.86% |
| COc1ccc2[nH]c(=O)c(CN(Cc3ccccc3)Cc3nnnn3CC3CCCO3)cc2c1 (stereo not shown) | -4.75% |
| NC(=O)CC(NC(=O)Cc1ccc(Cl)cc1)c1ccc(NC2CCN(Cc3ccccc3)CC2)c([N+](=O)[O-])c1 (stereo not shown) | -18.5% |
| c1ccc2c(-c3nnc(SCc4cn5ccccc5n4)o3)c[nH]c2c1 | -4.5% |
| O=C(CNC(=O)c1cccc(Br)c1)NCCc1nc2ccccc2[nH]1 | 5.59% |
| O=C(CSc1nc(=O)n(CCCN2CCOCC2)c2c1CCCC2)Nc1cccc(Cl)c1 | -62.2% |
| COc1ccc(C2C(C#N)=C(N)OC3=C2C(=O)CC(C)(C)C3)cc1Cn1cc([N+](=O)[O-])cn1 (stereo not shown) | -6.92% |
| Cc1cccc(NC(=S)N(CCN2CCOCC2)Cc2cc3cc4c(cc3[nH]c2=O)OCCO4)c1 | -3.3% |
| CCOc1ccc(NC(=O)CCN2CCN(c3ccccc3F)CC2)cc1 | -20.2% |
| O=C(Nc1ccc(Oc2cccnc2)cc1)C1CCN(Cc2ccc(F)cc2)CC1 | -55.2% |

| SMILES | hERG current change (%, negative = inhibition) at 10uM |
| --- | --- |
| Cc1ccc(S(=O)(=O)N2CCOCC2)cc1C(=O)OCC(=O)c1ccc(Br)cc1 | 14.7% |
| CCOC(=O)N1CCN(CC(O)COc2ccc(CC)cc2)CC1.Cl (stereo not shown) | -31.2% |
| Cc1cc(NC(=O)COC(=O)CSc2nc3cc(Cl)ccc3n2Cc2ccccc2)no1 | -19.9% |
| Cc1cc(Nc2ccc(C)c(C)c2)c2ccccc2n1 | -66.9% |
| COc1ccccc1C(=O)NC(=O)CSc1nc(C)cs1 | 12% |
| Cc1nc2ccccc2c(=O)n1-c1ccc([N+](=O)[O-])cc1 | 7.26% |
| Cc1ccc2oc(C(=O)N(C)CCC(O)c3ccccc3)c(C)c2c1 (stereo not shown) | 11.5% |
| CCOC(=O)c1cnc2c(Cl)cc(Cl)cc2c1NCCCN1CCOCC1 | -4.47% |
| Cl.O=C(O)C1=CCCNC1 | -54.4% |
| C=CCn1c(SCC(=O)c2ccc(OC)cc2)nnc1-c1cc2cccc(OC)c2o1 | 25.8% |
| O=C(NCc1ccc(Cl)cc1)N1CCN(Cc2ccccc2)CC1 | -29.9% |
| CCN(C(=O)COC(=O)C1=COCCO1)c1ccccc1 | -2.33% |
| COc1ccc(C(=O)N2CCC(n3c(C)nc4cc(F)ccc43)CC2)cc1OC | -69% |
| O=C(COc1coc(CN2CCN(c3ccc(F)cc3)CC2)cc1=O)NC1CCCC1 | -53.1% |
| O=C(Nc1ccc2snnc2c1)N1CCCCC1 | 11.9% |
| COc1ccc(N2CCN(CC(=O)N3N=CCC3c3ccccc3)CC2)cc1 (stereo not shown) | -2.49% |
| CCOC(=O)N1CCN(C(=O)/C(=C/c2cccc3ccccc23)NC(=O)c2ccc(OC)cc2)CC1 | -50.9% |
| Cc1ccc(S(=O)(=O)N2CCC(C(=O)NC3CC3)CC2)cc1 | -5.59% |
| CC(=O)O[C@H]1CC[C@@]2(C)[C@@H](CC[C@@H]3[C@@H]2CC[C@]2(C)[C@@H](C(C)(C)O)C[C@@H]32)C1 | 9.09% |
| COc1cccc(CN2CCN(C(=O)COc3ccc4ccccc4c3)CC2)c1 | -38.7% |
| O=C(NCc1cccs1)c1cnc(Cl)c(Cl)c1 | 11.7% |

| SMILES | hERG current change (%, negative = inhibition) at 10uM |
| --- | --- |
| CC1(C)O[C@@H]2CC3C4C[C@H](F)C5=CC(=O)C=CC5(C)C4C(O)CC3(C)[C@]2(C(=O)CO)O1 (stereo partly shown) | 1.68% |
| CN1CCN(C=NC2=NN(c3cccc(C(F)(F)F)c3)CC2)CC1 | -23.9% |
| Cc1ccc(N2C(=O)C(NC(=O)c3c(F)cccc3F)(C(F)(F)F)C3=C2CC(C)(C)CC3=O)cc1 (stereo not shown) | 9.34% |
| CCN(CC)c1ccc(CN2CCCCCC2)cc1 | -20.4% |
| COc1cccc(CNC(=O)CCC2CCCN(C(=O)C3CCOCC3)C2)c1 (stereo not shown) | 1.51% |
| O=[N+]([O-])c1cc(/C=N/O)ccc1Oc1cccc(Cl)c1 | -53.7% |
| Cc1ccccc1CSc1nnnn1-c1ccc(C(N)=O)cc1 | 14.7% |
| COCCn1c(SCC(=O)N2CCC(C)CC2)nc2ccccc2c1=O | -62.8% |
| CCOc1cccc2sc(N(CCN(CC)CC)C(=O)c3ccc(S(=O)(=O)N4CCCCC4)cc3)nc12.Cl | -62.4% |
| CCCc1cc(=O)[nH]c(SCC(=O)Nc2nc3ccc(OCC)cc3s2)n1 | 22.8% |
| Cc1cccc(NC(=O)c2sc3ncn(CC(=O)N4CCN(c5ccccn5)CC4)c(=O)c3c2C)c1 | -61.4% |
| O=c1[nH]c(=O)n(Cc2ccco2)c(O)c1C=NCc1ccco1 | 3.46% |
| CC(C)C[C@@H](CSc1ccc(Br)cc1)N1CCN(CC(C)C)CCC1=O | -68.6% |
| COc1ccc(/C=N/NC(=O)c2ccco2)cc1Cn1nc(C)cc1C | -2.47% |
| O=S(=O)(c1ccc(N2CCOCC2)cc1)N1CCOCC1 | -5.96% |
| O=C(Nc1nc(-c2ccc(Cl)cc2)cs1)c1cccnc1 | 5.68% |
| c1ccc2[nH]c(CN3CCN(c4ncnc5c4oc4ccccc45)CC3)nc2c1 | -73.1% |
| Cc1oc(-c2cccc(Cl)c2)nc1CN1CCC(C(=O)NCCCN2CCCC2=O)CC1 | -38% |
| O=C(NCCc1c[nH]c2ccccc12)c1c(Cl)nc2sccn12 | 15.4% |
| CCN(CC(=O)NCc1cccs1)C(=O)c1ccc([N+](=O)[O-])o1 | -33.8% |
| O=C(C[n+]1ccc2ccccc2c1)c1ccccc1.[Br-] | -22.5% |

| SMILES | hERG current change (%, negative = inhibition) at 10uM |
| --- | --- |
| Cc1c(OCC(=O)N2C[C@H]3C[C@@H](C2)c2cccc(=O)n2C3)ccc2c3c(c(=O)oc12)CCCC3 | -13.5% |
| Cc1cccn2cc(-c3cccc(S(=O)(=O)N4CCOCC4)c3)nc12 | 0.676% |
| CCOC(=O)C1CCN(C(=O)CN(c2cccc(C(F)(F)F)c2)S(C)(=O)=O)CC1 | -25.9% |
| O=C(c1ccc(N2CCCC2)c([N+](=O)[O-])c1)N1CCN(S(=O)(=O)c2ccc(Cl)cc2)CC1 | -36.2% |
| COc1ccc(C2=Nn3c(nnc3-c3ccccn3)SC2)cc1 | -34.3% |
| COc1ccccc1CCNC(=O)CSc1nc(-c2ccco2)cc(C(F)(F)F)n1 | 27.1% |
| CCOC(=O)NC(=O)CSc1nc2ccc(C)cc2[nH]1 | 8.02% |
| Cc1cc(C)n(C(=O)CCCC(=O)n2nc(C)cc2C)n1 | -4.17% |
| CCCCN(CCCC)CCCNC(=O)C1CC(c2ccc(C(F)(F)F)cc2)=NO1 (stereo not shown) | -72.3% |
| COc1ccc(NC(=O)NCCCN2CCN(c3ccccc3F)CC2)cc1 | -63.6% |
| CCOCc1nnc(NC(=O)c2cc(C(=O)OC)cc([N+](=O)[O-])c2)s1 | 21.3% |
| COc1ccc(CNS(=O)(=O)c2ccc(S(=O)(=O)N3CCCCC3)cc2)cc1 | 7.34% |
| CCn1cc(CN2CCC(n3nccc3NC(=O)c3ccc(OC)cc3)CC2)cn1 | -4.16% |
| Cc1cc(N2CCCC(C(=O)Nc3cccc(Cl)c3)C2)n2ncnc2n1 (stereo not shown) | -38% |
| CN(C)CCNC(=O)Cn1ccc2cc(S(=O)(=O)N3CCCCCC3)ccc21 | -25.4% |
| CCn1nc(C(=O)NNC(=O)COc2ccc(OC)cc2)c2ccccc2c1=O | -23.4% |
| C#CCNc1ccncc1S(=O)(=O)NC(=O)NC(C)C.O=[N+]([O-])O | -1.14% |
| CCn1c(CNC(=O)c2cccs2)n[nH]c1=S | 3.27% |
| Cc1ccc(-c2noc(CSc3nnc(-c4ccncc4)n3-c3ccc(C)cc3)n2)cc1 | -42.9% |
